# Measured values reported in PubChem BioAssay AID1259421 (Broad Institute, 2018).
# Where “and” joins values, the source holds several entries; their conditions need not be identical. Identical values can stand only once. The campaign covered roughly 6,400 compounds. About 610 (9.5%) were called active. This is one part of a sample in which actives are shown more often than they occur. Rule as the data show it: active = activity change below about -70%; inconclusive = no clear call, values can overlap the other calls; inactive = above that. A structure can be active in one record and inactive in another.
# Assay: Toxoplasma gondii ME49Luc growth in HeLa cells, luciferase, no IFN-y, primary screen (AID 1259421)
# Details: T. gondii ME49Luc in HeLa, 72 h, stronger effect = lower value, concentration not given here
row,Compound,"activity change, negative = inhibition"
1,Cn1cc(CNCC2CCN(c3ncc(C(=O)NO)cn3)CC2)c2ccccc21,-88.1% (active)
2,C/C(=N\NC(=O)[C@@H]1C(=O)NC[C@H]1c1ccccc1)c1cccc(Br)c1,1.33% (inactive)
3,CN([NH2+][O-])C(=O)N[C@@H]1[C@@H](O)[C@H](O)[C@@H](CO)O[C@@H]1O,-1.36% (inactive)
4,NS(=O)(=O)c1cccc2c1c([N+](=O)[O-])cc1[nH]c(=O)c(=O)[nH]c12,4.26% (inactive) and 1.99% (inactive) and 17.2% (inactive)
5,O=C(O)CN1CCN(CC(=O)O)CCN([C@H](CO)C(O)CO)CCN(CC(=O)O)CC1.[Gd] (stereo not given in full),8% (inactive)
6,NC(Cc1ccc(O)cc1)C(=O)O (stereo not given),3.44% (inactive)
7,O=c1cc[nH]c2cc(Cl)ccc12,10.2% (inactive)
8,O=C(Nc1ccccc1)C12CC1/C(=N\O)c1ccccc1O2 (stereo not given),7.7% (inactive) and 0.127% (inactive)
9,COc1ccc(CN(CCN(C)C)c2ncccn2)cc1,10.1% (inactive) and 11.2% (inactive)
10,CCCNC(C)C(=O)Nc1ccccc1C (stereo not given),37.2% (inactive) and -79.6% (active)
11,O=C(CCCN1CCC(O)(c2ccc(Cl)cc2)CC1)c1ccc(F)cc1,7.06% (inactive) and 15.9% (inactive)
12,Clc1ccc(N/N=C(\c2ccccc2)c2ccccn2)nc1,31.4% (inactive)
13,Cc1ccc(/C(=C/CN2CCCC2)c2ccccn2)cc1,-1.47% (inactive)
14,CC1(C)O[C@@H]2CC3C4CCC5=CC(=O)CCC5(C)C4(F)C(O)CC3(C)[C@]2(C(=O)CCl)O1 (stereo not given in full),-3.24% (inactive) and 2.55% (inactive)
15,C[C@H](O[C@H]1OCCN(Cc2n[nH]c(=O)[nH]2)[C@H]1c1ccc(F)cc1)c1cc(C(F)(F)F)cc(C(F)(F)F)c1,3.24% (inactive)
16,Cc1cc(C(C)(C)CC(C)(C)C)ccc1OCCOCC[N+](C)(C)Cc1ccccc1,-1.86% (inactive)
17,COc1ccc(NC(=O)c2ccc(-c3ccc(-c4noc(C)n4)cc3C)cc2)cc1N1CCN(C)CC1,-78.7% (active) and -44.9% (inactive)
18,CC(=O)O[C@@]12CO[C@@H]1C[C@H](O)[C@@]1(C)C(=O)[C@H](O)C3=C(C)[C@@H](OC(=O)[C@H](O)[C@@H](NC(=O)OC(C)(C)C)c4ccccc4)C[C@@](O)([C@@H](OC(=O)c4ccccc4)[C@H]21)C3(C)C,-73.3% (active) and -80.3% (active)
19,OC1(c2ccc(Cl)cc2)CCNCC1,13.9% (inactive)
20,CN(C)CC/C=C1\c2ccccc2Sc2ccc(Cl)cc21,-58.2% (inactive)
21,CCCC(CCC)C(=O)Nc1ccn([C@@H]2O[C@H](CO)[C@@H](O)C2(F)F)c(=O)n1,-1.71% (inactive)
22,C[C@H](NC(=O)c1sccc1OCc1ccc(Cl)cc1)c1ccccc1,28.7% (inactive)
23,COC(=O)C1=C(C)NC(C)=C(C(=O)NCCCN2CCC(c3ccccc3)(c3ccccc3)CC2)C1c1ccc([N+](=O)[O-])cc1 (stereo not given),-48.9% (inactive)

row,Compound,"activity change, negative = inhibition"
1,CO[C@H]1CC(O[C@@H]2/C(C)=C/C[C@@H]3C[C@@H](C[C@]4(CC[C@H](C)[C@@H](C5CCCCC5)O4)O3)OC(=O)[C@@H]3C=C(C)/C(=N/O)[C@H]4OC/C(=C\C=C\[C@@H]2C)[C@]43O)O[C@@H](C)C1O (stereo not given in full),-64.5% (inactive) and -40.6% (inactive)
2,Cc1nnc(C(C)C)n1C1CC2CCC(C1)N2CC[C@H](NC(=O)C1CCC(F)(F)CC1)c1ccccc1 (stereo not given in full),10.7% (inactive) and 30.6% (inactive)
3,CC1(C)C2CC[C@]3(C)[C@H](C(=O)C=C4[C@@H]5C[C@@](C)(C(=O)O)CC[C@]5(C)CC[C@]43C)[C@@]2(C)CC[C@@H]1OC(=O)CCC(=O)O (stereo not given in full),6.15% (inactive) and 3.75% (inactive)
4,O=C(CCCCCN1C(=O)c2cccc3cccc(c23)C1=O)NO,-90.6% (active)
5,COc1cccc2c1C(=O)c1c(O)c3c(c(O)c1C2=O)C[C@@](O)(C(=O)CO)C[C@@H]3O[C@H]1C[C@H](N)[C@@H](O)[C@H](C)O1,-80.9% (active)
6,OCCOCCN1CCN(Cc2cccc(Oc3ccccc3)c2)CC1,8.65% (inactive)
7,O=C(O)C(=O)Nc1cccc(-c2nn[nH]n2)c1,5.48% (inactive)
8,COc1ccc(NS(=O)(=O)c2ccc(N=Nc3ccc(O)c(C(=O)O)c3)cc2)nn1,5.08% (inactive)
9,C=C[C@@H]1C[C@]1(NC(=O)[C@@H]1C[C@@H](Oc2ncc(OC)c3ccc(Cl)cc23)CN1C(=O)[C@@H](NC(=O)OC(C)(C)C)C(C)(C)C)C(=O)NS(=O)(=O)C1CC1,-73.7% (active)
10,CC(=O)O[C@@H]1CC2C(C)(C)C(=O)C3OC3[C@]2(C)C2CC[C@@]3(C)[C@H](c4ccoc4)OC(=O)C4OC43[C@@]21C (stereo not given in full),26.1% (inactive)
11,OCc1ccc(O[C@@H]2O[C@@H](CO)[C@@H](O)[C@H](O)[C@H]2O)cc1,-0.0846% (inactive)
12,Cc1cnc(Nc2ccc(N3CCN(C)CC3)cc2)nc1Nc1cccc(S(=O)(=O)NC(C)(C)C)c1,-76.6% (active)
13,O=C(O)Cc1ccc(OCCNC[C@H](O)c2ccccc2)cc1,15.6% (inactive) and 5.18% (inactive)
14,COc1ccc(C[C@H](C)NC[C@@H](O)c2ccc(O)c(NC=O)c2)cc1,14.6% (inactive) and 0.747% (inactive)
15,C[C@@H](N)c1ccc(C(=O)Nc2ccnc3[nH]ccc23)cc1,-3.01% (inactive)
16,CN(C)C(=S)SC(=S)N(C)C,39.1% (inactive)
17,NC(=O)C1CSSCCC(=O)NC(CCCCN=C(N)N)C(=O)NCC(=O)NC(CC(=O)O)C(=O)NC(Cc2c[nH]c3ccccc23)C(=O)N2CCCC2C(=O)N1 (stereo not given),1.76% (inactive)
18,CC[C@H](CO)Nc1nc(NCc2ccccc2)c2ncn(C(C)C)c2n1,-9.71% (inactive)
19,CN1C(C(=O)Nc2ccccn2)C(=O)c2sc(Cl)cc2S1(=O)=O (stereo not given),6.43% (inactive)
20,Cn1cc(C(=O)OCC2CCN(CCNS(C)(=O)=O)CC2)c2ccccc21,1.88% (inactive) and 6.2% (inactive)
21,O=c1oc2cc(O)ccc2c2oc3cc(O)ccc3c12,13.4% (inactive)
22,CC(C)(C)Sc1c(CC(C)(C)C(=O)O)n(Cc2ccc(Cl)cc2)c2ccc(OCc3ccc4ccccc4n3)cc12,12.6% (inactive)
